From PubChem BioAssay AID588489 (Sanford-Burnham Center for Chemical Genomics, 2011)
The whole screen tested about 360,000 compounds, of which about 1,300 (0.36%) were called active. This is one part of a sample in which actives are shown more often than they occur. No stated cut-off is given here; in the data, active means inhibition above about 35% (passing the limit was not always enough); inactive means the rest.

Molecular target: Polyadenylate-binding protein 1 (Homo sapiens) (UniProt P11940)
Test: PAM2 peptide displacement from PABP1 MLLE – biochemical, fluorescence polarization, FITC-PAM2, GST-MLLE, primary screen (AID 588489);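 further: plate controls were DMSO wells with GST-MLLE for no effect and wells lacking GST-MLLE protein for full effect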
Conditions: at 20 µM, stronger effect = higher value

Polyadenylate-binding protein 1 (Homo sapiens), sequence (P11940 whole entry, looked up): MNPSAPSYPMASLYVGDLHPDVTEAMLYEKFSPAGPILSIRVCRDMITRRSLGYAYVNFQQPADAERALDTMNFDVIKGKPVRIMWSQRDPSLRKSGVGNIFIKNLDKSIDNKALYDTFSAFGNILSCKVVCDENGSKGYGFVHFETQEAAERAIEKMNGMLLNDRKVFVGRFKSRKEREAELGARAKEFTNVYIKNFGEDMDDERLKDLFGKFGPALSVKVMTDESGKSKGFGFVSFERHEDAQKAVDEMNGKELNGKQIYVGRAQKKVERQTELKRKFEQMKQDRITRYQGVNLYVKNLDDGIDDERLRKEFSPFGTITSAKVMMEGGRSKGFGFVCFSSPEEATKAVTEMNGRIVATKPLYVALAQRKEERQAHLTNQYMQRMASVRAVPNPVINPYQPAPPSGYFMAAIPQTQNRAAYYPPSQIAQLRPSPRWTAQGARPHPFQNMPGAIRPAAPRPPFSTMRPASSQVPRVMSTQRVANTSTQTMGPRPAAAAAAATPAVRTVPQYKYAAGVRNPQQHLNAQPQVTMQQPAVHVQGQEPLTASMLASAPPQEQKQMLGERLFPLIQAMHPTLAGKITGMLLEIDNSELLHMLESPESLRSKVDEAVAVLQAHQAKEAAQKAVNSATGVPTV

| Structure (SMILES) | inhibition |
| --- | --- |
| COC(=O)N/N=C/c1c[n+]([O-])c2ccccc2[n+]1[O-] | 41.1% (active) |
| COCCn1c(N)c(NCc2ccccc2)c(=O)[nH]c1=O | 44.1% (active) |
| CCOc1cc(C(=S)N2CCOCC2)ccc1OS(=O)(=O)c1ccc(Br)cc1 | 8.34% (inactive) |
| COc1ccc(NS(=O)(=O)c2ccc(F)cc2F)cn1 | -1.17% (inactive) |
| COc1ccc(OC)c(C2N(c3ccccn3)C(=O)C3CCCN32)c1 (stereo not drawn) | -4.22% (inactive) |
| COc1cccc(Nc2ncccc2C(=O)O)c1 | 8.54% (inactive) |
| COCCNC(=O)Nc1ccc2nc(-c3ccco3)c(-c3ccco3)nc2c1 | 72.8% (active) |
| O=C(NCc1cn2ccsc2n1)Nc1cccc(Cl)c1 | -5.66% (inactive) |
| O=Cc1c(Cl)cccc1Cl | 9.74% (inactive) |
| CCc1ccc2c(c1)C1(NN=C(c3ccccc3)S1)C(=O)N2 (stereo not drawn) | 45.2% (active) |
| CCOc1ccccc1N1C(=O)CC(Sc2nccc(C)n2)C1=O (stereo not drawn) | 20.7% (inactive) |
| COc1ccccc1/C=C1\SC(=O)N(CCC(=O)N(C)C2CCS(=O)(=O)C2)C1=O (stereo not drawn) | 15.8% (inactive) |
| CCc1noc(C)c1C(=O)N1CCCC(N2CCN(c3ccc(F)cc3)CC2)C1 (stereo not drawn) | -6.88% (inactive) |
| O=C1c2ccccc2C2=Nc3ccccc3SC(c3ccccc3F)C12 (stereo not drawn) | -2.44% (inactive) |
| COc1ccccc1-c1cc(NC(C)=O)c2ncc(-c3ccc(F)cc3)n2c1 | -10.4% (inactive) |
| CCN1C(=O)[C@H]2[C@@H](c3ccc(C)cc3)N3C(=O)N(c4cccc(Br)c4)C(=O)[C@@]3(CC)[C@H]2C1=O | 11.2% (inactive) |
| COC(=O)c1c(C)[nH]c(C)c1-c1ccc([N+](=O)[O-])cc1 | -2.95% (inactive) |
| CC(C)(C)n1nc2c(c1NC(=O)c1cc3ccccc3o1)CSC2 | 47.2% (active) |
| CC1CN(C(=O)c2ccc3c(c2)OCO3)OC(c2ccccc2)O1 (stereo not drawn) | 0.75% (inactive) |
| COc1ccc(S(=O)(=O)N2CCSCC2)cc1 | 2.01% (inactive) |
| Cc1cccc(NC(=O)CSc2nnc(NC(=O)CN3CCOCC3)s2)c1 | -8.76% (inactive) |
| COCC(C)N=CC1=C(O)CC(C)(C)CC1=O (stereo not drawn) | 6.93% (inactive) |
| O=S(=O)(c1cccc(Cn2nnc(-c3ccc(F)cc3)n2)c1)N1CCOCC1 | -5.3% (inactive) |
| COC(=O)C1=C(Nc2ccc(C)cc2)C=C(C)C(C(=O)OC)C1c1ccc(F)cc1 (stereo not drawn) | -12% (inactive) |
| COc1cccc(-n2c(=S)sc3c(=O)n(-c4ccccc4OC)c(SCC4OCCO4)nc32)c1 | -1.94% (inactive) |
| COC(=O)c1ccc(CNC(=O)c2ccc(S(=O)(=O)N3CCCCCC3)cc2)cc1 | -6.55% (inactive) |
| COc1cccc(-n2c(=S)sc3c(=O)n(-c4ccccc4C)c(SCC(=O)O)nc32)c1 | -10.4% (inactive) |
| COc1ccc(C(C#N)Nc2ccc(C)cc2)cc1 (stereo not drawn) | -0.36% (inactive) |
